# Assay results as given in article PMC13494018.
# Values without a mark were called inactive. The rule behind the calls is not given here.
# Molecular target: CD276, Q5ZPR3
# Sequence (Q5ZPR3 whole entry): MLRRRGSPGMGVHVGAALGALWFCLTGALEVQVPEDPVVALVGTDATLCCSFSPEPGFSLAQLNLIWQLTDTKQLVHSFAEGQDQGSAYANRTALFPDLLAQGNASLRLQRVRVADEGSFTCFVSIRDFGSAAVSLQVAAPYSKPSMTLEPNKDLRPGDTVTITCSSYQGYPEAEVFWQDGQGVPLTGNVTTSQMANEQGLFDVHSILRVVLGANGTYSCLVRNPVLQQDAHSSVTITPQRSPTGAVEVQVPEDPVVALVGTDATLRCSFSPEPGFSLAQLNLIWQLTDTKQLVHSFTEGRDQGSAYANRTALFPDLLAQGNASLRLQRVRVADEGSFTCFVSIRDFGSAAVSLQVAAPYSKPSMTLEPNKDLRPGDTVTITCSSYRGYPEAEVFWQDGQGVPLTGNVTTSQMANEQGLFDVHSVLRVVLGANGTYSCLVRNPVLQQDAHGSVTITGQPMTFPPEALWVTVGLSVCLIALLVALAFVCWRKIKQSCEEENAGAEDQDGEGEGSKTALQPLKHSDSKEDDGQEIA
row,Binder,binding in a display sort
1,design_622_fcc41892-afde-4fb9-b6e8-b664fffd6a75_7_dldesign_0_cycle1_af2pred (protein) NEHLKEAAKHLEKAIEADAETALQLAQEALSHLLAALREASPEVRPLVEEAISHVTQALVYLSEGGETVEKGREELKKALEHAEKAAA,not found
2,design_621_7e0052dc-ae49-49a0-b99f-9f3ee649cc2f_2349_dldesign_0_cycle1_af2pred (protein) GEQALQIARAAYVSAKNLLKDAEATENLEDAEKLAELAEAMAKQALEVAKAAAAQSAEAVEYAKKAKEYAEEAKKLVEEKKKA,not found
3,design_621_7e0052dc-ae49-49a0-b99f-9f3ee649cc2f_1478_dldesign_0_cycle1_af2pred (protein) AQALLDGVKRSSELAKEAEKYDPEAGKKILEVRTKGSAEASAVAVAGGTDAAVAAIAEKAAEEAKKLYEEAKKRAEERERE,not found
4,design_622_fcc41892-afde-4fb9-b6e8-b664fffd6a75_1277_dldesign_0_cycle1_af2pred (protein) SEEIIKKAEEIKEKAEKLLKEAAKLTPEQQKAAIKEMSKNLGELTELAKTASPEELKVINEAMNAAAKASVALAAKAA,not found
5,design_621_7e0052dc-ae49-49a0-b99f-9f3ee649cc2f_2068_dldesign_0_cycle1_af2pred (protein) DETLKKAKEALKKAAKAAKKIGDEEIAKKVEEALKLLTPESAELALAMAEALLASLKTADGKENAAKIATALRSGVANVAAA,not found
6,design_621_7e0052dc-ae49-49a0-b99f-9f3ee649cc2f_1809_dldesign_0_cycle1_af2pred (protein) GAELVRRTIEASARTARRAVEEARERAKTPEEVEAAAESARRILQVAVDIGANYPEVAGEAEELAAEVGEEAERTLEEARKEY,not found
7,design_622_fcc41892-afde-4fb9-b6e8-b664fffd6a75_169_dldesign_0_cycle1_af2pred (protein) AQRETIKNGILAMMRALALALDDPEKREEMIEALAGIAAQLPKEEGVRVIKEAAKEVAAKYPEKAEEILEAGERAVELAKKLS,not found
8,design_622_fcc41892-afde-4fb9-b6e8-b664fffd6a75_178_dldesign_0_cycle1_af2pred (protein) AAAAKAAAAAAAKAQTAEARALVEEAERLAETDPELAIEVARRAIALANRAALAAQRIGDAATAAEAMAVAERAAEVLTRAGRRARA,not found
9,design_622_fcc41892-afde-4fb9-b6e8-b664fffd6a75_148_dldesign_0_cycle1_af2pred (protein) GAAEEAAKVAAKGKALTDQAAAGDLETANALLGEALALLEEVARTGSPEAVAAAQAAVAALSKVVLAKAAA,not found
10,design_622_fcc41892-afde-4fb9-b6e8-b664fffd6a75_655_dldesign_0_cycle1_af2pred (protein) SMEAAAREAGKAEAEKVFAEAKAEGLGLGEAAKRIHDIFSKVSKFNPEFGAIARNAALAELQKLALAADA,not found
11,design_622_fcc41892-afde-4fb9-b6e8-b664fffd6a75_786_dldesign_0_cycle1_af2pred (protein) DLLAEALRLAERAVEALREDPEEGRRLLEELAELGRRALAEKGDGLAVLLGLAARRALRLLEEDPEEARDFLERAVAFVRAQS,not found
12,design_621_7e0052dc-ae49-49a0-b99f-9f3ee649cc2f_2346_dldesign_0_cycle1_af2pred (protein) AEVAEIAKKTAEEVKKLIEAGAPAEEAAAVLNAGIAAVIKAAKAAGPASAADLGKAMDIFKETAELIVAYERERAAEAA,not found
13,design_621_7e0052dc-ae49-49a0-b99f-9f3ee649cc2f_2499_dldesign_0_cycle1_af2pred (protein) AAAQQTFQNFLGYATLAAAYLATVDPAAAEELMALAAKARADPEKAKEYFAKAKELLTKHLDKLAAYSPEAGQAAQNAIDAANTLL,not found
14,design_621_7e0052dc-ae49-49a0-b99f-9f3ee649cc2f_1898_dldesign_0_cycle1_af2pred (protein) ALAEAQRRAERLEREVEEAERRIEEHADDAERLEELAERLERLAHEALRLAATAPNEVAQRAVEIAERAARAAERARATAERLR,not found
15,design_622_fcc41892-afde-4fb9-b6e8-b664fffd6a75_572_dldesign_0_cycle1_af2pred (protein) EEELKKAVEEAKKEAKKAIETATQAIKLAQNYPALQAMAQAVKDAAKKALEKAEKGDLETAKRELQALKANLQMAQLLLESAQAG,not found
16,design_621_7e0052dc-ae49-49a0-b99f-9f3ee649cc2f_1508_dldesign_0_cycle1_af2pred (protein) AKEEEEEAKKKAESVKKMVEVAKALAEYAKKSTDPQVAKIAANAAIGLANNAIEVGKKYPEAEPYAKEAEKVKEEAKKVIEEK,not found
17,design_622_fcc41892-afde-4fb9-b6e8-b664fffd6a75_281_dldesign_0_cycle1_af2pred (protein) MKEKEKKLVEEAEKLLKEAKALPATPEGAQQAVQYGQKAAELGKKIKEAGGTKEAAEKAYQYANEAFKIAAQLGAQAA,not found
18,design_622_fcc41892-afde-4fb9-b6e8-b664fffd6a75_254_dldesign_0_cycle1_af2pred (protein) VDPEAQAKAEAEKMLEETKKAAEESPELAAETLNKGMAEMVKLAQANPEANEIYMKYGIEAAKKASEYIKELQEKRA,not found
19,design_622_fcc41892-afde-4fb9-b6e8-b664fffd6a75_876_dldesign_0_cycle1_af2pred (protein) AEAERLRAGAESVLKMADVAYQAAKASAANPAAVAQAIASMTAAYKNAAELYREAGDEEKAKAALAKGDADVAAAKALAA,not found

row,Binder,binding in a display sort
1,design_621_7e0052dc-ae49-49a0-b99f-9f3ee649cc2f_2237_dldesign_0_cycle1_af2pred (protein) MREEINRRMVELSGRINALFPYAQQDPEVNALLGKALGDLLEAHATPDPEEAAELVERAEEYVEAAEARAAALAA,not found
2,design_621_7e0052dc-ae49-49a0-b99f-9f3ee649cc2f_1792_dldesign_0_cycle1_af2pred (protein) EEAARQALLEAVTKTAIDLIKKADEAAKTDPAQAELYAYQAASLIASVLHQDPEKGKEVLEIAKKSAFGELITKKTEEMLKKIDAA,not found
3,design_622_fcc41892-afde-4fb9-b6e8-b664fffd6a75_316_dldesign_0_cycle1_af2pred (protein) DALKVIEEYTKKALENIEDRELAALYLANMGVKVAQLVGDGSIGALAMKAAAEAYKSSVEEAKKIIKETAEKIKKIVE,not found
4,design_622_fcc41892-afde-4fb9-b6e8-b664fffd6a75_1097_dldesign_0_cycle1_af2pred (protein) SASEVAIKGGTALVNGAARAGIERIRRAGGGEADVERVKKIAEEAKKKIKAAKADAAKIGAIASEAVEEIRKLTEEVEKKA,not found
5,design_622_fcc41892-afde-4fb9-b6e8-b664fffd6a75_667_dldesign_0_cycle1_af2pred (protein) SAEEAVRKGEELTREAIKLAEEAVKGTPEKAKKAVEEIVKKMAEAIKASPAYGLLIANQARAIYLEAGKEDEAKAVKEGYKKALELAA,not found
6,design_621_7e0052dc-ae49-49a0-b99f-9f3ee649cc2f_1427_dldesign_0_cycle1_af2pred (protein) AAAAAEAAALAQINALTATAVAAAKDPATQPVANAALGQASALAIAQHKVDPAAGAKASQALAAGVEATAAARAAAKAAAAAAAA,not found
7,design_622_fcc41892-afde-4fb9-b6e8-b664fffd6a75_256_dldesign_0_cycle1_af2pred (protein) SAAAVAAAAAAASARQASAALEEALATGTPEEVLRAAETALKMAEVLAWAGEQSPAAQAALDALRAKAEAARKAVAAA,not found
8,design_621_7e0052dc-ae49-49a0-b99f-9f3ee649cc2f_1985_dldesign_0_cycle1_af2pred (protein) MAEEAEKLKKEAEKEFEKLKAEAKKYAAANGAKGQLAYQAVVGTGRSALDSLEALADDPERAKKTVEQLLAVAKDLVKSAAA,not found
9,design_622_fcc41892-afde-4fb9-b6e8-b664fffd6a75_1089_dldesign_0_cycle1_af2pred (protein) AATKEEAQKAMVEASEVATELLRKAGEAYKAGDEELAEELRRAANELMRAMVQAAKDPAKGLEAVKKAVERGKELLKRAEEALKKA,not found
10,design_621_7e0052dc-ae49-49a0-b99f-9f3ee649cc2f_1562_dldesign_0_cycle1_af2pred (protein) EEKKEEARERGEELVKEAEELAEKAAATSALAAMEAAEYALEVQQEIVELYSEAGDEEGLEEFSARVNKIVAYLQKAALEAQKAEA,not found
11,design_621_7e0052dc-ae49-49a0-b99f-9f3ee649cc2f_1640_dldesign_0_cycle1_af2pred (protein) GKKEEADKLVEEGNKLFEEAEALAKEGKVAEGSSKLIEGIKLYAEAAKLYREVDPAKADELYATAHAKSAKVNKLLLAAAR,not found
12,design_622_fcc41892-afde-4fb9-b6e8-b664fffd6a75_393_dldesign_0_cycle1_af2pred (protein) AAAEAAAKAAALKAKADAAAAKGEEYYAKGKEYAAKGDVEKASEYYLEAIKYYSEAAKYYAKVDPALADAAMKKAQEATKQMMALAK,not found
13,design_622_fcc41892-afde-4fb9-b6e8-b664fffd6a75_877_dldesign_0_cycle1_af2pred (protein) SEEYRRRAEELERRAREAAEEARRAERAEELRRYAEELRRIANEAMRLAMEAAQAGGDPEVVVRAVEVAVEALRAAGEAYRRAEELE,not found
14,design_622_fcc41892-afde-4fb9-b6e8-b664fffd6a75_1048_dldesign_0_cycle1_af2pred (protein) NPAVERARNVAEYAKQLIDFATANPAVPQALVDAAKAVLEAATKAAKEAEEDPSKAPEVLKRADEALAQANAISAQAAKAATAA,not found
15,design_621_7e0052dc-ae49-49a0-b99f-9f3ee649cc2f_1483_dldesign_0_cycle1_af2pred (protein) AEAERLLAEARAAVAKGRAAGLAAAEAGLGAALEAARAMDAEARALAAAAEAAGHPEVAEEIRRAAGAAINEVLARASQVALAKAA,not found
16,design_622_fcc41892-afde-4fb9-b6e8-b664fffd6a75_1090_dldesign_0_cycle1_af2pred (protein) AAALAEATAMQFVRQAKATTDPERKRALARGAALALQSVVSPEEAARKTAEMAEALGAPPEVIAAARALL,not found
17,design_622_fcc41892-afde-4fb9-b6e8-b664fffd6a75_788_dldesign_0_cycle1_af2pred (protein) SAAAEQLTLAAVRALSASAVAAEDPASSEQLFAVARDIADAASPETRARGLAIVDAARARAAARRAARAAAA,not found
18,design_622_fcc41892-afde-4fb9-b6e8-b664fffd6a75_413_dldesign_0_cycle1_af2pred (protein) SEKEEASKKLKELEEEGNKAYEKGKAAAAAGDTGAAGAELVKIVKMSSEAYKLSKYIPEEGKKVSDELSAKAVELSKLLTA,not found
19,design_622_fcc41892-afde-4fb9-b6e8-b664fffd6a75_365_dldesign_0_cycle1_af2pred (protein) AEAAKKNIEIAAKAGEAAVKNLKTMKPEDAKKLYEVVKDLAEYMKEQGKKAPEQAELAKEKAEKIEEEAKKALKEVEEKGKKA,not found
